The list is not random: actives were taken first. Their share in the collection is about 19%.
DT40 TDP1 no CPT – qHTS for Inhibitors of human tyrosyl-DNA phosphodiesterase 1 (TDP1): qHTS in cells in absence of CPT | Potency, µM (top dose mostly 46.2 µM), actives largely listed as inhibitors | DT40 Tdp1-/- hTDP1 cells, no CPT, ATP luminescence, 48 h | actives 15% (n = 420,000) | AID 686978, 2013; also: nearly all actives have a fitted effect of over 55% in size
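Readout: luminescence from CellTiter-Glo after 30 min in the dark at RT. Cells: DT40 Tdp1-/- with stable hTDP1, 400/well. Exposure: compounds alone, ≥48 hr, 37 °C.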
HT1080 IDH1KD tx – qHTS for induction of synthetic lethality in tumor cells producing 2HG: qHTS for the HT-1080-IDH1KD cell line | AID 686971, 2013 | actives 2% (n = 360,000) | HT-1080 IDH1 knockdown viability, ATP luminescence, 48 h | Potency, µM (top dose mostly 46.1 µM), most hits filed as cytotoxic
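IDH1KD HT-1080 cells, 750/well, RPMI + 5% FBS; compound pinned after 2 h settling; 48 h, 37 °C; CellTiter-Glo luminescence; % activity normalised to DMSO and no-cell wells; curves fitted, classed by r2 and efficacy.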
KB-3-1 cytotox – qHTS assay for MDR1-selective chemotherapeutics: Primary screen using the parental adenocarcinoma cell KB-3-1; actives 1.4% (n = 400,000); AID 1347075, 2019; Potency, µM (highest dose often 46.1 µM), hits mostly cytotoxic; KB-3-1 viability, CellTiter-Glo ATP luminescence, 72 h; also: nearly all actives have a fitted effect of over 60% in size
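Viability of parental KB-3-1 cells, measured by CellTiter-Glo luminescence, followed a 72 h incubation at 37 °C with pinned compounds in phenol-red-free DMEM containing 10% FBS.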
DT40 TDP1 CPT – qHTS for Inhibitors of human tyrosyl-DNA phosphodiesterase 1 (TDP1): qHTS in cells in presence of CPT; chicken DT40 Tdp1-/-;hTDP1 cells + 20 nM CPT, ATP luminescence, 48 h; Potency, µM (series often up to 46.2 µM), actives largely listed as inhibitors; actives 12% (n = 420,000); also: nearly all actives have a fitted effect of over 55% in size
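Chicken DT40 Tdp1-/- cells stably complemented with human TDP1 were seeded at 400 cells/well in medium containing 20 nM camptothecin, exposed to pin-transferred compounds, and grown at 37 °C for at least 48 hr. Viability was read as ATP luminescence.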
KB-V1 MDR tox – qHTS assay for MDR1-selective chemotherapeutics: Primary screen using the drug-selected MDR subline cells KB-V1; KB-V1 MDR cells viability, CellTiter-Glo, 72 h; Potency, µM (highest dose often 46.1 µM), actives largely listed as cytotoxic; actives 3.4% (n = 400,000); AID 1347076, 2019; also: nearly all actives have a fitted effect of over 60% in size
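KB-V1 cells (P-gp-expressing MDR subline of KB-3-1) in phenol-red-free DMEM with 10% FBS were exposed to library compounds over a concentration series for 72 h at 37 degrees C. Viability read by CellTiter-Glo luminescence; concentration-effect curves fitted after normalization.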
HT1080-NT tox – qHTS for induction of synthetic lethality in tumor cells producing 2HG: qHTS for the HT-1080-NT fibrosarcoma cell line; actives 1.6% (n = 360,000); HT-1080-NT fibrosarcoma viability, CellTiter-Glo ATP luminescence, 48 h; Potency, µM (doses to about 46.1 µM), hits mostly cytotoxic;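 also: NT is the 2HG producing partner of a matched IDH1 knockdown line; nearly all actives have a fitted effect of over 55% in size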
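HT-1080-NT fibrosarcoma cells (2HG-overproducing), 750 cells/well in RPMI with 5% FBS, dosed after 2 h and incubated 48 h at 37C. CellTiter-Glo luminescence normalized to DMSO and no-cell wells; concentration-response curves fitted and classed.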
Large screens that a line does not name were inactive. Calls follow the shape of the dose curve; as a rule, active = well fitted curve in the direction sought with a large enough effect; inconclusive = small, poorly fitted or top-dose-only effect, or another doubt; inactive = no such curve, though single readings can be large; an effect the other way counts as inactive or inconclusive.

CC(C)(C)c1ccc(CSc2nc(N)cc(=O)[nH]2)cc1	DT40 TDP1 no CPT 18µM, HT1080 IDH1KD tx inconclusive, DT40 TDP1 CPT 23µM, HT1080-NT tox inconclusive
CNC(=O)NC(=O)C(NC1CCCc2ccccc21)c1ccccc1 (centres undefined)	none
COc1ccc(NC(=O)c2csc3c2CCCC3)cc1	HT1080 IDH1KD tx inconclusive
COCC(=O)Nc1cc(C(=O)N2CC3(C)CC2CC(C)(C)C3)c2c(c1)nc(-c1ccncc1)n2C (centres undefined)	none (no result: HT1080 IDH1KD tx, KB-3-1 cytotox, KB-V1 MDR tox, HT1080-NT tox)
COCCN(C(=O)COC(=O)Cc1c[nH]c2ccccc12)c1c(N)n(Cc2ccccc2)c(=O)[nH]c1=O	KB-3-1 cytotox inconclusive
O=C(c1ccc(Cl)cc1)c1oc2ccccc2c1CS(=O)c1ccccc1 (centres undefined)	DT40 TDP1 no CPT inconclusive, DT40 TDP1 CPT inconclusive, KB-V1 MDR tox 5.17µM
CC1(C(=O)Nc2cccc(NS(C)(=O)=O)c2)CCN1Cc1ccccc1OC(F)F (centres undefined)	DT40 TDP1 no CPT 16µM, HT1080 IDH1KD tx inconclusive, DT40 TDP1 CPT 23µM
CC(C)CN1CC[C@@]2(CCCN(C(=O)c3cccc(F)c3)C2)C1	none (no result: HT1080 IDH1KD tx, KB-3-1 cytotox, KB-V1 MDR tox, HT1080-NT tox)
COc1cc(NS(=O)(=O)c2ccc(C)c(C)c2)c(OC)cc1Cl	DT40 TDP1 no CPT inconclusive, KB-3-1 cytotox inconclusive, DT40 TDP1 CPT 18µM, KB-V1 MDR tox 18µM
C=Cc1ccc(Cn2c(C(=O)O)c(CNCc3cc(Br)ccc3OC)c3ccc(C)cc32)cc1	DT40 TDP1 no CPT inconclusive, KB-V1 MDR tox inconclusive (no result: HT1080 IDH1KD tx, HT1080-NT tox)
Cc1csc2nc(O)c(C(=O)NC3CCCCCC3)c(=O)n12	DT40 TDP1 no CPT 5.2µM, DT40 TDP1 CPT inconclusive, KB-V1 MDR tox inconclusive
O=C(Cn1cnnn1)N[C@@H]1C(=O)N2C(C(=O)O)=C(CSc3nncs3)CS[C@H]12	none (no result: HT1080 IDH1KD tx, KB-3-1 cytotox, KB-V1 MDR tox, HT1080-NT tox)
C[C@@H]1CN([C@H](C)CO)C(=O)CCCn2nncc2CO[C@H]1CN(C)Cc1ccc(Oc2ccccc2)cc1	DT40 TDP1 no CPT inconclusive, DT40 TDP1 CPT inconclusive
O=C(Nc1ccc2c(c1)OCCO2)C1c2ccccc2OCC(=O)N1Cc1ccco1 (centres undefined)	none
COC(=O)[C@@]1(C)[C@H]2C(=O)N(Cc3ccccc3)C(=O)[C@H]2[C@H]2CN=C(SCC(=O)c3ccccc3)N21	DT40 TDP1 no CPT inconclusive, DT40 TDP1 CPT inconclusive
C/C(=N\O)C(=O)C(CN1CCCCC1)CN1CCCCC1	DT40 TDP1 no CPT 2.6µM, DT40 TDP1 CPT 2.9µM
CCOc1ccc(CCNC(=O)C2CCC(CNS(=O)(=O)c3ccc(Cl)cc3)CC2)cc1OCC (centres undefined)	DT40 TDP1 no CPT inconclusive, DT40 TDP1 CPT inconclusive (no result: HT1080 IDH1KD tx, HT1080-NT tox)
Cc1[nH]c2ccccc2c1C(c1ccccn1)N1CCCC1 (centres undefined)	DT40 TDP1 no CPT 16.4µM, DT40 TDP1 CPT inconclusive
Cc1nc2ccccc2n1CC(=O)NCc1ccccc1	DT40 TDP1 no CPT 11.6µM, KB-3-1 cytotox inconclusive, DT40 TDP1 CPT 9.2µM, KB-V1 MDR tox 6.51µM
O=C(Nc1ccc(F)cc1F)c1ccc2c(O)c(S(=O)(=O)c3ccc(Cl)cc3)c(=O)[nH]c2c1	none (no result: HT1080 IDH1KD tx, HT1080-NT tox)
CC(C)C(=O)N1CCN(c2ccc(NC(=O)c3ccc([N+](=O)[O-])o3)cc2Cl)CC1	DT40 TDP1 no CPT 2.1µM, HT1080 IDH1KD tx inconclusive, KB-3-1 cytotox inconclusive, DT40 TDP1 CPT 1.2µM, KB-V1 MDR tox inconclusive, HT1080-NT tox 7.3µM
CCc1nnc(NC(=O)c2cc(=O)c3cc(C)c(C)cc3o2)s1	KB-V1 MDR tox inconclusive (no result: HT1080 IDH1KD tx, HT1080-NT tox)
COc1ccc(-n2cccc2/C=C/[N+](=O)[O-])cc1	DT40 TDP1 no CPT 3.3µM, HT1080 IDH1KD tx inconclusive, KB-3-1 cytotox inconclusive, DT40 TDP1 CPT 2.3µM, KB-V1 MDR tox inconclusive
Cn1nccc1C(=O)NCC1CCC2(CCN(Cc3ccc(-c4ccc(Cl)cc4)o3)CC2)O1 (centres undefined)	DT40 TDP1 no CPT 15µM, DT40 TDP1 CPT inconclusive (no result: HT1080 IDH1KD tx, KB-3-1 cytotox, KB-V1 MDR tox, HT1080-NT tox)
CCOC(=O)c1sc2ccc(S(=O)(=O)N3CC(C)CC(C)C3)cc2c1N (centres undefined)	DT40 TDP1 no CPT 13µM, DT40 TDP1 CPT inconclusive, KB-V1 MDR tox inconclusive

From PubChem BioAssay
